# PubChem BioAssay AID463173 (ICCB-Longwood Screening Facility, Harvard Medical School, 2010)
# In all, about 52,000 compounds went through this assay and about 4,300 (8.3%) were called active. Rule as the data show it: active = survival mostly below about 52% (no sharp cut-off); inactive = mostly above about 56%. For the sample, actives were picked, then their nearest neighbours and some compounds at random.
# Tested on: DeltatarO mutant
# Assay: growth inhibition of S. aureus wild type versus tarO mutant, primary screen, teichoic acid synthesis inhibitors, RN4220, OD600 (AID 463173)
# Conditions: OD600, 18 h, hits give low values, screened at 18.75 µg/mL (by protocol)
row,Structure (SMILES),survival
1,O=C(NCc1ccccc1Cl)c1ccc(CSCc2cccc(F)c2)o1,17% (active)
2,COc1ccc2c(c1)c1c(c(=O)n(Cc3ccccc3)c(=O)n1Cc1ccc(C)cc1)n2C,80% (inactive)
3,COc1ccc(CNCCC(c2ccccc2)c2ccc3c(c2)OCO3)cc1 (centres undefined),-14% (active)
4,COCCNC(=O)Cn1nc(-c2ccc(C)cc2)c2ccccc2c1=O,39% (active)
5,Cc1ccc(NC(=O)N2CCN(c3cc(-c4noc(C)n4)ccc3C)CC2)c(F)c1,-5% (active)
6,CCOC(=O)c1cnc(SCC(=O)OC)nc1N,95% (inactive)
7,COc1ccccc1N1CCN(S(=O)(=O)c2c(C)sc3ncn(CC(=O)Nc4ccc(C)cc4Br)c(=O)c23)CC1,73% (inactive)
8,CN(C)CCCNc1cn[nH]c(=O)c1Cl,93% (inactive)
9,Cc1cc(OCC(=O)NC(Cc2c[nH]c3ccccc23)C(=O)O)ccc1Cl (centres undefined),53% (inactive)
10,CCCCOc1ccccc1Cn1c(=O)sc2ccccc21,-2% (active)
11,CCSc1ncc(Cl)c(C(=O)Nc2c(C(=O)Nc3ccc(Cl)cc3)oc3ccccc23)n1,105% (inactive)
12,COc1ccc(NC(=O)Cn2c(=O)n(-c3ccc(C)c(C)c3)c(=O)c3c(C)c(C)sc32)cc1,139% (inactive)
13,O=C(CCSCc1ccc(Cl)cc1)NCc1ccc(F)cc1Cl,88% (inactive)
14,COc1ccc(OCC(=O)N2CCc3ccccc3C2)cc1,80% (inactive)
15,Cc1ccc(NC(=O)c2c(C)oc3ccc(O)c(CN(C)Cc4ccccc4)c23)c(C)c1,73% (inactive)
16,COc1ccc(S(=O)(=O)NNC(N)=S)cc1,100% (inactive)
17,COc1ccc(S(=O)(=O)c2c(Nc3ccccc3F)sc(C(=O)c3cccc(OC)c3)c2N)cc1,97% (inactive)
18,CCS(=O)(=O)c1ncc(Cl)c(C(=O)N2CCN(c3ccc(OC)cc3)CC2)n1,68% (inactive)
19,O=C(CCn1cnnn1)Nc1ccc(F)cc1,72% (inactive)
20,CCN(CC)C(=O)c1sc2c(c1C)c(=O)n(-c1ccc(C)c(C)c1)c(=O)n2Cc1cc(=O)n2ccccc2n1,84% (inactive)
21,O=C1CSC(N(c2ccccc2)c2ccccc2)=N1,96% (inactive)
22,COc1ccc(CNC(=O)c2nc(SCc3ccc(C)cc3)ncc2Cl)cc1,67% (inactive)
23,CCN(CC)Cc1ccc(C(=O)O)o1,97% (inactive)

row,Structure (SMILES),survival
1,O=C(Nc1ccc(C(=O)N2CCN(c3ccc(F)cc3)CC2)cc1)c1nsc2ccccc12,81% (inactive)
2,COc1ccccc1C(=O)Nc1nnc2n1CCS2,69% (inactive)
3,Cc1c(CCNC(=O)c2c(F)cccc2F)sc2nc(-c3ccc(F)cc3)nn12,117% (inactive)
4,Cc1ccc(NC(=O)CCc2nc(-c3ccccc3F)no2)c(C)c1,93% (inactive)
5,O=C(NCc1ccccc1)c1ccc(NC(=O)c2nsc3ccccc23)cc1,61% (inactive)
6,Cc1ccc(C)c(NC(=O)Cn2cc(S(=O)(=O)N3CCCC3)c(S(=O)(=O)N3CCCC3)c2)c1,94% (inactive)
7,Cc1c(Cl)cccc1-n1c(CCC(=O)O)ccc1-c1cccs1,35% (active)
8,Cc1ccc2c(c1)N(C(=O)N1CCC(C(=O)NCc3ccccc3F)CC1)CC(C)O2 (centres undefined),79% (inactive)
9,Cc1ccc2oc(-c3ccc(C)c(NC(=O)c4ccc(-c5ccccc5[N+](=O)[O-])o4)c3)nc2c1,68% (inactive)
10,Cc1oc(-c2cccc(Cl)c2)nc1CS(=O)(=O)CC(=O)NC(C)CCc1ccccc1 (centres undefined),32% (active)
11,Cc1ccc(-c2nc(CS(=O)CC(=O)N3CCN(c4cccc(Cl)c4)CC3)c(C)o2)cc1 (centres undefined),46% (inactive)
12,Cc1cc(C)n(C(C)CC(=O)Nc2cccc(C(F)(F)F)c2)n1 (centres undefined),73% (inactive)
13,Cc1ccccc1C(=O)N1CCN(CCc2ccccn2)CC1,49% (inactive)
14,CCOc1ccc(-c2oc3ccc(C)cc3c(=O)c2O)cc1,91% (inactive)
15,Cc1cc2nn(-c3ccc(F)cc3)nc2cc1NC(=O)c1ccc(OC(C)C)cc1,64% (inactive)
16,COc1ccc(-c2noc(CCC(=O)Nc3ccc(C(F)(F)F)cc3)n2)cc1,86% (inactive)
17,Cc1ccc(-c2cc(C(=O)Oc3ccc(C#N)cc3)no2)cc1C,50% (inactive)
18,Cc1ccc(O)c(-c2n[nH]c3c2C(c2ccc(F)cc2)N(Cc2ccco2)C3=O)c1 (centres undefined),2% (active)
19,CCC(=O)N1CCc2cc(S(=O)(=O)NC(CC(C)C)C(=O)NCc3cccc(OC)c3)ccc21 (centres undefined),73% (inactive)
20,Cc1ccc(S(=O)(=O)c2cc3cc(C(=O)Nc4ccc(C)cc4C)ccc3oc2=O)cc1,89% (inactive)
21,CCOc1ccc(-c2cc3nc(C4CCN(C(=O)OC(C)(C)C)CC4)c(C(=O)Nc4cccc(C(F)(F)F)c4)cn3n2)cc1,79% (inactive)
22,O=C1CNC(=O)N1Cc1ccc(F)cc1,108% (inactive)
23,CC(C)NC(=O)Cn1nnc(-c2ccc(Cl)cc2)n1,82% (inactive)

row,Structure (SMILES),survival
1,COc1ccccc1/C=C/c1nc(C#N)c(NC2CCCCC2)o1,85% (inactive)
2,O=C(Nc1ccc(F)cc1F)C1CCCN1S(=O)(=O)c1cccc2nsnc12 (centres undefined),94% (inactive)
3,CCOc1ccc(CNCc2c(C(=O)O)c(C)n(Cc3ccc(F)cc3Cl)c2C)cc1,118% (inactive)
4,O=C(CCC1N=C2c3ccccc3N=C(SCc3ccc(Cl)cc3)N2C1=O)NCCc1ccccc1 (centres undefined),90% (inactive)
5,O=S(=O)(c1ccc2nc(Nc3ccc(Br)cc3F)ccc2c1)N1CCCCC1,70% (inactive)
6,CCCOc1cccc(C(=O)N(Cc2cc(OC)c(OC)c(OC)c2)C2CCS(=O)(=O)C2)c1 (centres undefined),43% (active)
7,COc1ccc(C2=C(N3CCN(c4cc(Cl)ccc4C)CC3)c3ccccc3C2=O)cc1,95% (inactive)
8,O=C(CSc1nccn1Cc1ccccc1)Nc1nc2ccccc2s1,117% (inactive)
9,CN1CCc2c(sc(N)c2C(=O)O)C1,80% (inactive)
10,COc1ccc(Cl)cc1NC(=O)CSc1nnc(C)n2c1cc1sccc12,68% (inactive)
11,COc1ccc(OCC(O)Cn2c(=N)n(CCN3CCCCC3)c3ccccc32)cc1 (centres undefined),46% (inactive)
12,CCc1ccc(Nc2ncnc3c2cnn3-c2cc(Cl)ccc2C)cc1,77% (inactive)
13,CC(=O)c1ccc(NC(=O)C2CCCN(S(=O)(=O)c3cn(C)cn3)C2)cc1 (centres undefined),94% (inactive)
14,CCCCSc1nnc2c(n1)OC(c1ccc(Br)s1)N(C(C)=O)c1ccccc1-2 (centres undefined),47% (inactive)
15,COc1ccc(C(=O)N(c2ccc(OC)cc2)S(=O)(=O)c2ccc3c(c2)n(C)c(=O)n3C)cc1,84% (inactive)
16,COc1cc(C=Nc2ccc3[nH]c(=O)[nH]c3c2)ccc1OC(C)=O,85% (inactive)
17,CC1(C(=O)NC2CCCCC2)Cc2ccccc2C(=O)N1Cc1ccccc1Cl (centres undefined),43% (active)
18,CCCN(C(=O)CCc1nc(-c2ccc(C)cc2)no1)c1ccc(OCC)cc1,-4% (active)
19,Cc1cccc(N(CC(=O)NCCc2ccccc2)S(=O)(=O)c2ccccc2)c1C,56% (active)
20,O=C(O)CCn1c(=O)c2cccn2c2cccnc21,98% (inactive)
21,CCOc1ccc(CNC(=O)C2CCN(S(=O)(=O)c3cn(C)cn3)CC2)cc1,99% (inactive)
22,CCN(CC)C(=O)Cn1c(=O)n(Cc2ccc(C(=O)NCc3ccccc3Cl)cc2)c(=O)c2ccccc21,115% (inactive)
23,Cc1ccccc1-c1nc2cc(NC(=O)Cc3ccc(Cl)cc3)ccc2o1,66% (inactive)

row,Structure (SMILES),survival
1,CCOC(=O)c1cccc(NC(=O)c2cn(-c3cccc(OC)c3)c(=O)c3ccccc23)c1,60% (inactive)
2,Cc1cc(C)c(NC(=O)CSc2nncn3c2cc2oc(C)cc23)c(C)c1,65% (inactive)
3,O=C(Nc1cc(-c2nc3cc(Cl)ccc3o2)ccc1Cl)c1cc2ccccc2o1,82% (inactive)
4,CCc1[nH]nc2c1C(c1ccc(F)c(Oc3ccccc3)c1)C(C#N)=C(N)O2 (centres undefined),80% (inactive)
5,O=C(c1ccc2c(c1)N(Cc1ccccc1F)C(=O)c1ccccc1S2(=O)=O)N1CCC(Cc2ccccc2)CC1,71% (inactive)
6,CN(C)S(=O)(=O)c1ccc(C(=O)NCCSc2c(-c3ccc(Br)cc3)[nH]c3ccccc23)cc1,74% (inactive)
7,CCN(c1ccccc1)S(=O)(=O)c1nnc(NC(=O)c2cccs2)s1,28% (active)
8,Cc1cccc(OCC(=O)Nc2ccc(Cl)c(-c3nc4ncccc4o3)c2)c1C,62% (inactive)
9,Cc1ccc(C(=O)Nc2nc3n(n2)C(c2ccc(F)cc2)C=C(c2ccccc2)N3)cc1 (centres undefined),43% (active)
10,CCOC(=O)c1c(C)oc2ncnc(Nc3ccc(OCC)cc3)c12,89% (inactive)
11,CC(=O)Nc1ccccc1-c1nc2ccccc2n(CC(=O)Nc2cccc(C(F)(F)F)c2)c1=O,45% (active)
12,CCOCCCNC(=O)c1ccc2c(c1)NC(=O)C(CS(=O)(=O)Cc1ccc(F)cc1Cl)N2 (centres undefined),88% (inactive)
13,CC(C(=O)Nc1ccccc1C(=O)N1CCCC1)n1nnc2ccccc21 (centres undefined),77% (inactive)
14,Cc1ccccc1/C=C(\C#N)c1nc(-c2ccc(Cl)cc2)cs1,14% (active)
15,CCOc1cc(C(=O)Nc2ccc(-c3nc4ncccc4o3)cc2C)cc(OCC)c1OCC,52% (active)
16,O=C(O)c1ccc(NCc2nc3ccccc3n2CCOc2ccccc2Cl)cc1,59% (inactive)
17,CCN1CCC(N(Cc2cccc(OC)c2)C(=O)Nc2cccc(C)c2C)CC1,20% (active)
18,Fc1ccccc1N1CCN(Cc2nnc(-c3ccc4c(c3)OCO4)o2)CC1,85% (inactive)
19,CNC(=O)CN1C(=O)COc2ccc(S(=O)(=O)N3CCCCCC3)cc21,91% (inactive)
20,CC(=O)N1Cc2ccccc2C(C)CC12CCCC2 (centres undefined),119% (inactive)
